Source: PubChem BioAssay
Sampled rows, rich in hits. Any-hit rate of the full collection: about 7.9%.
HT1080NT lethal = qHTS for induction of synthetic lethality in tumor cells producing 2HG: qHTS for the HT-1080-NT fibrosarcoma cell line; HT-1080-NT fibrosarcoma viability, CellTiter-Glo ATP luminescence, 48 h; Potency, µM (highest dose often 46.1 µM), most hits filed as cytotoxic; actives 1.6% (n = 360,000);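 also: NT is the 2HG producing partner of a matched IDH1 knockdown line; nearly all actives have a fitted effect of over 55% in size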
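750 cells/well, RPMI + 5% FBS; 2 h settle, compound pin-transfer, 48 h at 37 degrees C. CellTiter-Glo 10 min RT, luminescence. Normalized to DMSO and media-only wells.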
KB-V1 cytotox = qHTS assay for MDR1-selective chemotherapeutics: Primary screen using the drug-selected MDR subline cells KB-V1; actives 3.4% (n = 400,000); Potency, µM (series often up to 46.1 µM), hits mostly cytotoxic; KB-V1 MDR cells viability, CellTiter-Glo, 72 h; also: nearly all actives have a fitted effect of over 60% in size
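Readout: CellTiter-Glo luminescence, 10 min after addition. Cells: KB-V1 MDR subline, 72 h at 37 degrees C with compound. Analysis: corrected, normalized data fitted to concentration-effect curves.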
SW480 rereplic = A quantitative high throughput screen for small molecules that induce DNA re-replication in SW480 colon adenocarcinoma cells; SW480 DNA re-replication, Hoechst DNA content imaging, 48 h; Potency, µM (series often up to 46.1 µM), hits mostly activators; actives 1.8% (n = 340,000); also: nearly all actives have a fitted effect of over 55% in size
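Treated cells incubate 48 hr (37 C, 5% CO2), are stained 40 min with Hoechst, and nuclear fluorescence is enumerated; a rise in nuclei with high DNA signal marks re-replication.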
KB-3-1 cytotox = qHTS assay for MDR1-selective chemotherapeutics: Primary screen using the parental adenocarcinoma cell KB-3-1; KB-3-1 viability, CellTiter-Glo ATP luminescence, 72 h; Potency, µM (highest dose often 46.1 µM), actives largely listed as cytotoxic; actives 1.4% (n = 400,000); AID 1347075, 2019; also: nearly all actives have a fitted effect of over 60% in size
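Parental KB-3-1 viability, qHTS format: 72 h compound exposure, 37 °C; CellTiter-Glo; media-only wells and DMSO plates as controls; concentration-effect fits on corrected data.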
HT1080 IDH1KD tx = qHTS for induction of synthetic lethality in tumor cells producing 2HG: qHTS for the HT-1080-IDH1KD cell line | actives 2% (n = 360,000) | HT-1080 IDH1 knockdown viability, ATP luminescence, 48 h | Potency, µM (top dose mostly 46.1 µM), most hits filed as cytotoxic
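Assay cells: HT-1080 with IDH1 knockdown, 750 per well, RPMI/5% FBS. Exposure: 48 h at 37 °C following 2 h pre-incubation. Read: CellTiter-Glo luminescence; fitted concentration-response, curve class assigned.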
MCF10A rereplic = A quantitative high throughput screen for small molecules that induce DNA re-replication in MCF 10a normal breast cells. MCF 10A DNA re-replication, Hoechst nuclear intensity, 48 h. actives 2.9% (n = 350,000). Potency, µM (top dose mostly 46.1 µM), hits mostly activators; also: nearly all actives have a fitted effect of over 50% in size
A number is an active result; [ ] = another dose, or the depositor's remark. Calls follow the shape of the dose curve; as a rule, active = well fitted curve in the direction sought with a large enough effect; inconclusive = small, poorly fitted or top-dose-only effect, or another doubt; inactive = no such curve, though single readings can be large; an effect the other way counts as inactive or inconclusive.

Screening CCOC(=O)c1cnc2ccc(OC)cc2c1NCCc1ccc(OC)c(OC)c1 returned HT1080NT lethal inactive, KB-V1 cytotox inconclusive, SW480 rereplic inactive, KB-3-1 cytotox inactive, HT1080 IDH1KD tx inactive and MCF10A rereplic inactive.
For Cn1c(SCc2cccc([N+](=O)[O-])c2)nc2c(c1=O)SCC2 the results were HT1080NT lethal inactive, KB-V1 cytotox 4.11µM, SW480 rereplic inactive, KB-3-1 cytotox inconclusive, HT1080 IDH1KD tx inconclusive and MCF10A rereplic inactive.
Screening Cc1ccc(NC(=O)CCNS(=O)(=O)c2cc(Br)cnc2N)cc1Cl returned HT1080NT lethal inactive, KB-V1 cytotox 13µM, SW480 rereplic inactive, KB-3-1 cytotox inconclusive, HT1080 IDH1KD tx inactive and MCF10A rereplic 18µM.
`C[C@H](NC(=O)c1nc[nH]c1C(=O)N1CCN(C(=O)OC(C)(C)C)CC1)C(=O)OC(C)(C)C` gave HT1080NT lethal inactive, KB-V1 cytotox inactive, SW480 rereplic inactive, KB-3-1 cytotox inactive, HT1080 IDH1KD tx inactive and MCF10A rereplic inconclusive.
For COc1ccccc1NC(=O)CCCCCN1C(=O)c2cccc([N+](=O)[O-])c2C1=O the results were HT1080NT lethal inactive, KB-V1 cytotox inactive, SW480 rereplic inactive, KB-3-1 cytotox inactive, HT1080 IDH1KD tx inactive and MCF10A rereplic 0.92µM.
`C[C@H]1CN([C@@H](C)CO)C(=O)Cc2cc(NC(=O)Cc3cn(C)c4ccccc34)ccc2O[C@@H]1CN(C)S(=O)(=O)c1cn(C)cn1` gave HT1080NT lethal inactive, KB-V1 cytotox inactive, SW480 rereplic 3.66µM, KB-3-1 cytotox inactive, HT1080 IDH1KD tx inactive and MCF10A rereplic inactive.
Screening CCOC(=O)c1c(C)[nH]c(C)c1C(=O)CSc1nc2ccccc2c(=O)n1-c1ccc(CC)cc1 returned HT1080NT lethal inactive, KB-V1 cytotox 7.3µM, SW480 rereplic inactive, KB-3-1 cytotox 23µM, HT1080 IDH1KD tx inactive and MCF10A rereplic inconclusive.
For CC1(C(=O)NCc2ccco2)Cc2c(-c3ccc(C(N)=O)cc3)ccnc2O1 (centres undefined) the results were HT1080NT lethal 3.3µM, KB-V1 cytotox inactive, KB-3-1 cytotox 18µM and HT1080 IDH1KD tx 2.9µM.
For Cc1ccc(C2=NC(C(F)(F)F)(C(F)(F)F)c3c(n(-c4ccc(F)cc4)c(=O)[nH]c3=O)N2)cc1 the results were HT1080NT lethal inactive, KB-V1 cytotox 21µM, SW480 rereplic inconclusive, KB-3-1 cytotox 10µM, HT1080 IDH1KD tx inactive and MCF10A rereplic inconclusive.
For CC[N+](CC)(CC(=O)Nc1c(C)cccc1C)Cc1ccccc1 the results were HT1080NT lethal inactive, KB-V1 cytotox inactive, SW480 rereplic inactive, KB-3-1 cytotox inactive, HT1080 IDH1KD tx inactive and MCF10A rereplic inactive.
For CCOc1ncccc1C(=O)N1CCN(c2ccc(C(F)(F)F)cn2)CC1 the results were HT1080NT lethal inactive, KB-V1 cytotox inconclusive, SW480 rereplic inactive, KB-3-1 cytotox inactive, HT1080 IDH1KD tx inactive and MCF10A rereplic inactive.
COC(=O)c1ccc2nc(NC(=O)C(C)(C)C)sc2c1 was read as HT1080NT lethal 18µM, KB-V1 cytotox inconclusive, SW480 rereplic inactive, KB-3-1 cytotox inconclusive, HT1080 IDH1KD tx inconclusive and MCF10A rereplic inactive.
Screening CC(C)COc1ccc(C(=O)Nc2ccccc2[N+](=O)[O-])cc1 returned HT1080NT lethal inactive, KB-V1 cytotox inactive, SW480 rereplic inconclusive, KB-3-1 cytotox inactive, HT1080 IDH1KD tx inactive and MCF10A rereplic 13µM.
`O=C(COC(=O)c1c2c(nc3ccccc13)/C(=C/c1cccc([N+](=O)[O-])c1)CCC2)NC1CCS(=O)(=O)C1` (centres undefined) gave HT1080NT lethal inactive, KB-V1 cytotox 23µM, KB-3-1 cytotox inconclusive, HT1080 IDH1KD tx inconclusive and MCF10A rereplic inconclusive.
`NC(=O)Cn1c2[n+](c3ccccc31)CC(O)CS2` (centres undefined) gave HT1080NT lethal inactive, KB-V1 cytotox inactive, SW480 rereplic inactive[9.22 µM], KB-3-1 cytotox inactive, HT1080 IDH1KD tx inactive and MCF10A rereplic inactive.
`C=CCN1C(c2ccc(Br)cc2)=CS/C1=C(\C#N)c1nnc(N2CCOCC2)n1-c1ccccc1` gave HT1080NT lethal inactive, KB-V1 cytotox inconclusive, SW480 rereplic inconclusive, KB-3-1 cytotox inactive, HT1080 IDH1KD tx inactive and MCF10A rereplic inconclusive.
For Cn1c(-c2ccc(F)cc2)cnc1NCc1ccc(C#N)cc1 the results were HT1080NT lethal inactive, KB-V1 cytotox 21µM, SW480 rereplic inactive, KB-3-1 cytotox inactive, HT1080 IDH1KD tx inactive and MCF10A rereplic inactive.
`O=C(c1cccc(F)c1)N1CCC(N2CCOCC2)CC1` gave HT1080NT lethal inactive, KB-V1 cytotox inactive, SW480 rereplic inactive, KB-3-1 cytotox inactive, HT1080 IDH1KD tx inactive[9.24 µM] and MCF10A rereplic inactive.
Screening CC1=C[C@@H](O)CC(C)(C)[C@@H]1/C=C/C(C)=C/C=C/C(C)=C/C=C/C=C(C)/C=C/C=C(C)/C=C/C1=C(C)C[C@H](O)CC1(C)C returned SW480 rereplic inconclusive and MCF10A rereplic 30µM.
For CN1CCN(/N=C/c2ccc(-c3ccccc3)cc2)CC1 the results were HT1080NT lethal inactive, KB-V1 cytotox inactive, SW480 rereplic inconclusive, KB-3-1 cytotox inactive, HT1080 IDH1KD tx inactive and MCF10A rereplic inconclusive.
For Cc1ccc(S(=O)(=O)c2cc3c(=O)n4ccccc4nc3n(C3CCCCC3)c2=N)cc1 the results were HT1080NT lethal inactive, KB-V1 cytotox inactive, SW480 rereplic inactive, KB-3-1 cytotox inactive, HT1080 IDH1KD tx inactive and MCF10A rereplic inactive.
COc1ccc(S(=O)(=O)N2CCCCC2)cc1NS(=O)(=O)c1cc(Cl)ccc1Cl was read as HT1080NT lethal inactive, KB-V1 cytotox inconclusive, SW480 rereplic 23.1µM, KB-3-1 cytotox inactive, HT1080 IDH1KD tx inactive and MCF10A rereplic inactive.
`O=C(COC(=O)CC1c2ccccc2CCN1S(=O)(=O)c1ccccc1)Nc1ccccc1` (centres undefined) gave HT1080NT lethal inactive, KB-V1 cytotox inconclusive, KB-3-1 cytotox inactive, HT1080 IDH1KD tx inactive and MCF10A rereplic inactive.
For COc1ccc(CN(C)C(=O)CNC(=O)c2sc3ccccc3c2Cl)c(OC)c1 the results were HT1080NT lethal inactive, KB-V1 cytotox inconclusive, KB-3-1 cytotox inactive and HT1080 IDH1KD tx inactive.
Screening COc1ccc(CNC(=O)C2(C)Cc3c(-c4ccccc4)ccnc3O2)cc1OC (centres undefined) returned HT1080NT lethal inactive, KB-V1 cytotox inactive, KB-3-1 cytotox inactive and HT1080 IDH1KD tx inactive.
